PubChem BioAssay AID1117319 (Southern Research Institute, 2015)
Where “and” joins values, the source holds several entries; their conditions need not be identical. Identical values can stand only once. Out of some 260,000 compounds screened, about 1,500 (0.58%) were called active. About 5% were inconclusive and are not listed.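 Rule for the calls: active = inhibition above a set limit at one or more doses, reproduced on every date tested; inconclusive = results disagree between test dates, or hit never tested in dose response; inactive = the rest.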 These entries were drawn from the full list. Measured potencies and affinities stand elsewhere.

The compounds below were run against Virion infectivity factor (Human immunodeficiency virus type 1 group M subtype B (isolate BH10)) + Virion infectivity factor (Human immunodeficiency virus type 1 group M subtype B (isolate BRU/LAI)) + Virion infectivity factor (Human immunodeficiency virus type 1 group M subtype B (isolate PCV12)) + Virion infectivity factor (Human immunodeficiency virus type 1 group M subtype B (isolate HXB2)) + DNA dC->dU-editing enzyme APOBEC-3G (Homo sapiens) (UniProt P69720+P69721+P69722+P69723+Q9HC16) (assay: HIV-1 Vif–A3G interaction blockers – biochemical, TR-FRET, GST-Vif 1-94, biotin-A3G peptide, dose response retest, primary screen (AID 1117319;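 note: Vif residues 1-94 fused to GST binding biotinylated APOBEC3G peptide 110-148; 0% = full assay without inhibitor and 100% = GST in place of GST-Vif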)). Conditions: TR-FRET GST-Vif / biotin-A3G peptide binding; hits give high values.

inhibition, inactive:
O=C1CC(c2ccccc2)CC(O)=C1C=Nc1ccccc1Cl (stereo not given) -5.59%
CC(C)C(=O)N1CCN(CCN=CC2=C(O)CC(c3ccco3)CC2=O)CC1 (stereo not given) -5.81% and 11.7%
CCc1ccc(N=CC2=C(O)CC(c3ccco3)CC2=O)cc1 (stereo not given) -1.68%
O=C1CC(c2ccco2)CC(O)=C1C=NCCN1CCNCC1 (stereo not given) 31.7%
Cc1[nH]nc(N=CC2=C(O)CC(c3ccco3)CC2=O)c1-c1ccc(Cl)cc1 (stereo not given) 8.53%
O=C1CC(c2ccco2)CC(O)=C1C=NCCN1CCN(C(=O)Nc2ccc(Cl)cc2)CC1 (stereo not given) -5.15%
Cc1ccc(N=CC2=C(O)CC(c3ccco3)CC2=O)cc1 (stereo not given) 14.7%
O=C1CC(c2ccco2)CC(O)=C1C=Nc1ccccc1-c1ccccc1 (stereo not given) 18.4%
COc1cccc(NC(=O)CC(C)=O)c1 3.45%
CCNc1nc(NC(C)(C)C)nc(SCC(N)=O)n1 -9.57%
O=C(CN(Cc1cccs1)C(=O)CSc1nnc(COc2ccccc2)o1)NC1CCCCC1 3.54%
COc1ccc(C)cc1NC(=S)N1CCN(c2ncccn2)CC1 6.81%
CC1CCN(S(=O)(=O)c2ccc(C(C)C)cc2)CC1 -4.55%
Cc1cn([C@H]2C[C@H](O)[C@@H](CCC(=O)NCc3ccco3)O2)c(=O)[nH]c1=O 3.31%
Cc1cc(NC(=O)c2cc(-c3ccc(O)cc3)on2)no1 -3.11%
C=CCSc1nc2sc(C)c(C)c2c(=O)n1CC=C -3.91%
O=C1C2CCCN2C(c2cccs2)N1c1ccc(Cl)cc1 (stereo not given) -1.78%
COc1ccc(N2C(=O)C3CCCN3C2c2cccs2)cc1 (stereo not given) -1.1%
O=C1C2CCCN2C(c2ccccc2)N1c1ccc(Cl)cc1 (stereo not given) 15.8%
COc1cc(C2N(c3ccccn3)C(=O)C3CCCN32)cc(OC)c1OC (stereo not given) -8.96%
O=C(CNC(=O)c1ccc(Br)o1)Nc1cccc(S(=O)(=O)N2CCOCC2)c1 1.25%
CC1CCCCC1NC(=O)c1c(O)nc2ccccn2c1=O (stereo not given) -12.1%
COc1ccc(C(=O)Nc2ccc3c(c2)OCCO3)c(OC)c1 1.98%
Cc1ccc(C(=O)n2ncn(C)c2=S)cc1 -5.15%
COC(=O)CN1C(=O)COc2ccc(S(=O)(=O)N3CCCCC3)cc21 -2.76%
Nc1cccc2nc3ccccc3cc12 11.9%
Cc1cc(N)c2ccccc2n1 3.24%
O=C(CN1CCC(C(=O)c2ccc3c(c2)OCCO3)CC1)Nc1ccccc1F 2.56%
COc1cccc(C2NC(=O)c3ccccc3O2)c1OC (stereo not given) -1.95%
Cc1cc(-c2nnc(CCC(=O)N(CC3CC3)CC3CCCO3)o2)no1 (stereo not given) 0.72%
Cc1ccc(-c2cc(C(=O)Nc3c(C)n(C)n(-c4ccccc4)c3=O)[nH]n2)c(O)c1 23.2%
CC(=O)Nc1ccc(N2CCN(C(C)=O)CC2)cc1 24.9%
CC(=O)N1CCN(c2ccc(NC(=O)c3ccc4c(c3)OCO4)cc2)CC1 18.3%
CC(=O)N1CCN(c2ccc(NCc3cccc4ccccc34)cc2)CC1 28.3%
O=C(c1ccccc1)N1CCN(c2ccc(NCc3ccc4c(c3)OCO4)cc2)CC1 21.7%
Nc1c(C(=O)CSc2nccn2-c2ccc(Cl)cc2)c(=O)[nH]c(=O)n1C1CC1 -3.47%
CC1CCN(CCCCOc2cccc(Br)c2)CC1 -0.02%
COc1cccc(NC(=O)N(C)C[C@H]2OCc3cnnn3CCCC(=O)N([C@H](C)CO)C[C@@H]2C)c1 -12.7%
COc1ccc(Oc2cccc(Cl)c2CNC(=O)CSCC(=O)O)cc1 7.24%
COc1ccc(NC(=O)Cc2c[nH]c3ccccc23)cc1S(=O)(=O)N1CCOCC1 -3.49%
Cc1c(NC(=O)C(C)N2C(=O)C3C4C=CC(C4)C3C2=O)c(=O)n(-c2ccccc2)n1C (stereo not given) -0.22%
COc1ccc(C(=O)Cn2nnc(-c3ccccc3NC(=O)C3CCCCC3)n2)cc1 -3.13%
Cc1ccc(OCCCN2C(=O)C(=O)c3cc(C)ccc32)cc1 -4.93%
Cn1nnnc1SCCNS(=O)(=O)c1ccccc1 2.62%
Cc1ccc(Nc2cnn(C34CC5CC(CC(CC(=O)O)(C5)C3)C4)c(=O)c2Cl)cc1 -0.2%
Cc1cccc(Nc2cnn(C34CC5CC(CC(CC(=O)O)(C5)C3)C4)c(=O)c2Cl)c1 5.69%
O=c1[nH]nc(Cc2ccc3ccccc3n2)c2ccccc12 -4.55%
COC(=O)N1CCN(c2ccc(C(C)=O)cc2)CC1 5.12%
Cc1ccc(NC(=O)C2CCCN(S(=O)(=O)c3cnc[nH]3)C2)c(Br)c1 (stereo not given) 1.69%
COc1ccc(C(=O)Nc2nc(CC(=O)NCCc3cccc(OC)c3)cs2)cc1 0.4%
COc1cc(/C=C/c2ccc(O)cc2)cc(OC)c1 0.21%
COc1cc(O)cc(/C=C/c2ccccc2)c1 6.25%
CNS(=O)(=O)c1cccc(C(=O)OCC(=O)NC(C)CCc2ccccc2)c1 (stereo not given) 1.38%
COC(=O)c1ccc(-n2nnnc2SC)cc1 6.93%
CCOc1ccc(NC(=O)N[C@@H](Cc2ccccc2)C(=O)O)cc1 3.58%
CC(=O)Nc1ccc(NC(=O)CC2Nc3cccc4cccc(c34)NC2=O)cc1 (stereo not given) 18%
O=C(CC1Nc2cccc3cccc(c23)NC1=O)Nc1ccc(F)cc1 (stereo not given) 19.5%
Cc1ccc(C)c(CSc2nnc(C)c(=O)[nH]2)c1 -5.37%
Cc1nn(CC#N)c(=O)n1-c1ccc(F)cc1 0.42%
O=C(CCS(=O)(=O)c1ccc(Cl)cc1)N1CCN(c2ccc(F)cc2)CC1 -4.61%
O=C(CCS(=O)(=O)c1ccc(Br)cc1)N1CCN(c2ccc(Cl)cc2)CC1 5.94%
COc1ccc(CCN2CCCn3c2nc2c3c(=O)n(CC(N)=O)c(=O)n2C)cc1OC -0.32%
NS(=O)(=O)c1ccc(Cl)cc1[N+](=O)[O-] -11.6%
O=C1CCC(=O)N1CN(C(=O)c1ccco1)c1ccc(Cl)c(Cl)c1 3.26% and 3.71%
COc1ccc(N(CN2C(=O)C3CC=CCC3C2=O)C(=O)c2ccco2)cc1 (stereo not given) 18.2%
CCc1nn2c(=O)cc(COc3ccc(/C=C4\C(=N)N5N=C(C)SC5=NC4=O)cc3)nc2s1 -5.78%
Oc1c(CN2CCOCC2)ccc(CN2CCOCC2)c1O 30.9%
Oc1c(CN2CCOCC2)cc(CN2CCOCC2)c(O)c1CN1CCOCC1 4.15%
CC1(C)Cc2ccccc2C2CC(O)C(=O)N21 (stereo not given) 4.18%
CC(=O)N1Cc2ccccc2C(C)CC12CCCC2 (stereo not given) -6.77%
NC(=O)c1ccc[n+](Cc2ccc(-c3ccccc3)cc2)c1 8.95%
Cc1ccc(CN2C(=O)c3ccccc3NC2c2cc(Br)ccc2O)cc1 (stereo not given) -3.39%
CCCCCCCCOC(=O)c1cc([N+](=O)[O-])c(Sc2ncnc3nc[nH]c23)c([N+](=O)[O-])c1 29.5%
CCOC(=O)C(C)(C)Sc1ncnc2nc[nH]c12 -1.07%
CCn1c(SCC(=O)NCCc2ccccc2)nc2sc3c(c2c1=O)CCN(C)C3 14.3%
COc1ccccc1CCc1nnc(CCC(=O)NCC[C@@H]2C[C@@H]3C=C[C@H]2C3)o1 2.31%
O=C(c1ccco1)N1CCN(Cc2cc(=O)c(OCc3ccccc3Cl)co2)CC1 -9.22%
N#CC1=C(N)C2=CCCC[C@H]2[C@H](c2ccc(Br)cc2)C1(C#N)C#N 4.38%
N#CC(C#N)=C1C=C2C=C(N3CCCCCC3)CCC2CC1 (stereo not given) 8.28%
Cc1nc(C(=O)O)nn1-c1cc(Cl)ccc1Cl 2.06%
Cc1cccc(N(C(=O)CNC(=O)c2ccco2)C(C(=O)NC2CCCC2)c2cccnc2)c1 (stereo not given) -6.56%
CN(C)S(=O)(=O)c1cccc(NC(=O)CSc2nncn2-c2ccccc2)c1 1.63%
COc1cc([C@H]2[C@@H]3CCCC[C@]3(O)CCN2Cc2ccccc2F)ccc1O 4.71%
O=C(CN1CC(=O)Oc2ccccc21)OCC(=O)c1cccc(Br)c1 20.7%
O=c1cc(O)c(-c2ccccc2Cl)c(Cl)[nH]1 -2.11%
O=c1cc(-c2ccccc2)c2c([nH]1)CCCC2 -2.63%
CC(c1ccccc1)n1c(SCC(=O)Nc2ccccc2)n[nH]c1=O (stereo not given) -10.8%
CCN(CC)c1ccc(C2Nc3cccc4cccc(c34)N2)c(O)c1 6.26%
Oc1ccccc1C1Nc2cccc3cccc(c23)N1 20%
Cc1csc2cc(-c3cccc([N+](=O)[O-])c3)c(-c3cccc([N+](=O)[O-])c3)c[n+]12 1.42%
Cc1ccc(-c2cc3cccc[n+]3cc2-c2ccc(C)cc2)cc1 10.5%
Cn1nccc1C(=O)Nc1ccc2c(c1)OCO2 -8.05%
O=C(CSc1nnc2scc(-c3ccc(Cl)cc3)n12)NCc1ccc2c(c1)OCO2 31.6%
Cc1c(NC(=O)CN2CCN(c3ccccc3)CC2)c(=O)n(-c2ccccc2)n1C 2.33%
Cc1c(NC(=O)CN2CCN(c3ccc(F)cc3)CC2)c(=O)n(-c2ccccc2)n1C -4.9%
